Experimental findings from PubChem BioAssay (NCI) are described below.

Compounds without any hit were thinned out: in the full panel of roughly 79,000, 15% have a hit. Values without a mark were called inactive. The source made the active and inactive calls. Cut-off read from the data, not from the text of the source: active = growth inhibition above about 70%; inactive = the rest.

Test [1] can be described thus: NCI Yeast Anticancer Drug Screen. Data for the rad50 strain (AID 155).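 Note: 0% = growth of vehicle-only cultures of the same strain.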 The settings on record: S. cerevisiae rad50 strain growth inhibition, hits give high values. In a few lines:
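Vehicle-treated cultures provide the reference for the growth inhibition reported for compound-exposed, repair-deficient yeast.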

A short description of test [2]: NCI Yeast Anticancer Drug Screen. Data for the mec2-1 strain (AID 157). Conditions: S. cerevisiae mec2-1 strain, hits give high values. The gist of the method:
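Each compound was tested on mec2-1 yeast, a strain altered in DNA damage repair or cell cycle control. Growth inhibition is reported relative to vehicle.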

A short description of test [3]: NCI Yeast Anticancer Drug Screen. Data for the sgs1 mgt1 strain (AID 161).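 Note: 0% = growth of cultures given vehicle only.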 The settings on record: S. cerevisiae sgs1 mgt1 strain, hits give high values. In a few lines:
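Test agents were incubated with a DNA-repair-mutant yeast strain. Growth was then read and compared against vehicle-treated controls.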

The nature of test [4]: NCI Yeast Anticancer Drug Screen. Data for the cln2 rad14 strain (AID 165).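 Note: 0% = growth equal to vehicle treated cultures.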 Conditions: S. cerevisiae cln2 rad14 strain, hits give high values. The gist of the method: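 Test compounds were added to cln2 rad14 yeast cultures; inhibition of growth was then determined by comparison with vehicle treatment.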
Test [5] can be described thus: NCI Yeast Anticancer Drug Screen. Data for the bub3 strain (AID 167). The settings on record: S. cerevisiae bub3 mutant strain, hits give high values. The gist of the method:
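Mutant yeast screening strain plus compound; vehicle-treated cultures serve as the 0% inhibition reference.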

Test [6] can be described thus: NCI Yeast Anticancer Drug Screen. Data for the mlh1 rad18 strain (AID 175). Conditions: S. cerevisiae mlh1 rad18 strain growth inhibition, hits give high values. In a few lines: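 Inhibition values reflect reduced growth of mutant yeast versus vehicle-treated controls following compound exposure; the mutations affect DNA damage repair.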
[7] abbreviates: at 5.0 µM (retest, dose inferred, filed as 0.5).
Where [8] appears, read: at 50.0 µM (retest, dose inferred, filed as 5.0).

As to `O=C(O)CCCCC1CCCCC1.[Cu+2]`, the growth inhibition is 31% in test [1] (setting [7]); 94% (active) in test [1] (setting [8]); 14.7% in test [1] (at 50.0 µM); 23% in test [2] (setting [7]); 90% (active) in test [2] (setting [8]); -3.1% in test [2] (at 50.0 µM). The growth inhibition is 13% in test [3] (setting [7]); 93% (active) in test [3] (setting [8]); 36% in test [3] (at 50.0 µM); 8% in test [4] (setting [7]); 30% in test [4] (setting [8]); 0.9% in test [4] (at 50.0 µM). The growth inhibition in test [5] (setting [7]) is 17%; in test [5] (setting [8]), 91% (active); in test [5] (at 50.0 µM), 6.2%; in test [6] (setting [7]), 19%; in test [6] (setting [8]), 94% (active); in test [6] (at 50.0 µM) it was 1.85%.

On to `CC(C)(C)c1ccc(CN2CCN(C(c3ccccc3)c3ccc(Cl)cc3)CC2)cc1` (stereo not drawn), for which the growth inhibition in test [1] (setting [7]) is 20%; in test [1] (setting [8]), 52%; in test [1] (at 50.0 µM), 15.7%; in test [2] (setting [7]), 5%; in test [2] (setting [8]), 17%; in test [2] (at 50.0 µM), 1.45%. Further, the growth inhibition in test [3] (setting [7]) is 27%; in test [3] (setting [8]), 81% (active); in test [3] (at 50.0 µM), -10.8%; in test [4] (setting [7]), -4%; in test [4] (setting [8]), 21%; in test [4] (at 50.0 µM), -8%. In addition, the growth inhibition is 42% in test [5] (setting [7]); 73% (active) in test [5] (setting [8]); -4.4% in test [5] (at 50.0 µM); 35% in test [6] (setting [7]); 61% in test [6] (setting [8]); 52.5% in test [6] (at 50.0 µM).

On to `O=C(Nc1ccccc1F)C(Br)C(Br)c1ccccc1` (stereo not drawn), for which the growth inhibition in test [1] (setting [7]) is 6%; in test [1] (setting [8]), 97% (active); in test [1] (at 50.0 µM), 98.6% (active); in test [2] (setting [7]), 8%; in test [2] (setting [8]), 90% (active); in test [2] (at 50.0 µM), 99% (active). Further, the growth inhibition in test [3] (setting [7]) is 23%; in test [3] (setting [8]), 97% (active); in test [3] (at 50.0 µM), 99.4% (active); in test [4] (setting [7]), 6%; in test [4] (setting [8]), 36%; in test [4] (at 50.0 µM), 99.1% (active). Also, the growth inhibition in test [5] (setting [7]) is -1%; in test [5] (setting [8]), 95% (active); in test [5] (at 50.0 µM), 99% (active); in test [6] (setting [7]), 29%; in test [6] (setting [8]), 95% (active); in test [6] (at 50.0 µM), 98.9% (active).

Regarding `O=C(/C=C/C=C/c1ccccc1)c1ccco1`, the growth inhibition in test [1] (setting [7]) was -7%; in test [1] (setting [8]), -16%; in test [1] (at 50.0 µM), 83% (active); in test [2] (setting [7]), 14%; in test [2] (setting [8]), 5%; in test [2] (at 50.0 µM), 90.3% (active). The growth inhibition in test [3] (setting [7]) is -10%; in test [3] (setting [8]), 28%; in test [3] (at 50.0 µM), 91.7% (active); in test [4] (setting [7]), 4%; in test [4] (setting [8]), 28%; in test [4] (at 50.0 µM), 50.4%. Moreover, the growth inhibition was -6% in test [5] (setting [7]); 57% in test [5] (setting [8]); 91.9% (active) in test [5] (at 50.0 µM); -19% in test [6] (setting [7]); 44% in test [6] (setting [8]); 76% (active) in test [6] (at 50.0 µM).

Regarding `O=C(O)c1ccc2c(c1)CC1(C2)Cc2cc3c(cc2C1=O)CCC3` (stereo not drawn), the growth inhibition in test [1] (setting [7]) is 34%; in test [1] (setting [8]) it was 34%; in test [1] (at 50.0 µM), 84.3% (active); in test [2] (setting [7]) it was 22%; in test [2] (setting [8]), 22%; in test [2] (at 50.0 µM), 83.8% (active). Moreover, the growth inhibition in test [3] (setting [7]) was 19%; in test [3] (setting [8]) it was 19%; in test [3] (at 50.0 µM), 79.5% (active); in test [4] (setting [7]), 21%; in test [4] (setting [8]), 21%; in test [4] (at 50.0 µM), 83.1% (active). The growth inhibition in test [5] (setting [7]) was 12%; in test [5] (setting [8]), 12%; in test [5] (at 50.0 µM) it was 81.8% (active); in test [6] (setting [7]), 25%; in test [6] (setting [8]), 25%; in test [6] (at 50.0 µM), 79.9% (active).

In the case of `Cc1ccc(O)c(C(c2cccc(C(c3cc(C)ccc3O)c3cc(C)ccc3O)c2)c2cc(C)ccc2O)c1`, the growth inhibition in test [1] (setting [7]) was 66%; in test [1] (setting [8]) it was 94% (active); in test [1] (at 50.0 µM) it was 95.5% (active); in test [2] (setting [7]), 54%; in test [2] (setting [8]), 97% (active); in test [2] (at 50.0 µM), 95.4% (active). Moreover, the growth inhibition was 31% in test [3] (setting [7]); 97% (active) in test [3] (setting [8]); 95% (active) in test [3] (at 50.0 µM); 66% in test [4] (setting [7]); 96% (active) in test [4] (setting [8]); 91.6% (active) in test [4] (at 50.0 µM). For the same compound, the growth inhibition in test [5] (setting [7]) was 72% (active); in test [5] (setting [8]), 96% (active); in test [5] (at 50.0 µM) it was 95.7% (active); in test [6] (setting [7]), 78% (active); in test [6] (setting [8]), 96% (active); in test [6] (at 50.0 µM), 95.8% (active).
